Experimental data from ChEMBL document CHEMBL3988442, “University of Dundee, Small-Polar-MMV Screening Library” (2021).
About 13,000 (27%) of roughly 48,000 compounds showed an effect of 50% or more. Some of the results follow.

Each compound was assayed on Wolbachia pipientis (assay: Anti-Wolbachia Cell-Based Screen). Settings: 5 µM.
Format: functional
Parameters: scale not given: in the data most compounds retested in dose-response had high values

Structure (SMILES) | Percent Effect
COc1ccc(NC(C)C(=O)N2CCN(c3ncccn3)CC2)cn1 (stereo not given) | -16.98%
CC(C)NC(=O)COc1ccc(-c2nc(C(C)C)no2)cc1 | 114.1%
Cc1cnn(CC(=O)N2CCC3(CCC(=O)N(CCCO)C3)CC2)c1 | -87.52%
CS(=O)(=O)c1nccn1Cc1ccc(Cl)cc1 | -5.692%
CC(=O)c1ccc(NCc2cc3n(n2)CCCN(S(C)(=O)=O)C3)nc1 | -0.5632%
COc1ccnc(NC2CCN(CC(=O)Nc3ccccc3)CC2)n1 | -1.982%
Cc1nn(C)c(C)c1CC(C)NC(=O)NCc1ccoc1C (stereo not given) | -1.757%
Oc1cccc(CNCCC2CCCO2)c1 (stereo not given) | 17.11%
Cn1cncc1C(=O)N1CCCC(c2ccn[nH]2)C1 (stereo not given) | 108.7%
COCc1cc(C[C@@H]2CC[C@H](O)[C@@H](CN(C)C)O2)no1 | 7.016%
O=C(c1ccoc1)N1CCC(NCc2ccccc2-n2ccnc2)CC1 | 2.985%
Cc1noc(C)c1CN(C)Cc1csc(-c2ccc(F)cc2)n1 | 17.5%
CCCN(C(=O)CCS(=O)(=O)Cc1ccccc1)c1cccc(C)c1 | -47.75%
O=C(c1ccccn1)N1C[C@@H]2CC[C@H](C1)N(C(=O)CCc1ccsc1)C2 | -35.6%
Cc1ccc(C)c(OCCN(C)C(=O)C2CCCN2C(N)=O)c1C (stereo not given) | -6.745%
O=C(CCc1ccccn1)N1CCSC2(CCCCC2)C1 | -3.003%
CC(C)(C(=O)NCC1CC1)c1ccccc1F | -12.8%
Cc1cc(NC(=O)CN2CCCC2c2noc(C3CC3)n2)no1 (stereo not given) | 3.572%
Cc1ncsc1CCN(C)C(=O)CN1CCCCC1=O | 17.08%
Cc1cccc(NC(=O)NCCCn2nc3ccccn3c2=O)c1C | -5.568%
Cn1c(C(F)(F)F)nn(CCNC(=O)c2cnc3ccccc3n2)c1=O | 1.982%
O=S(=O)(N1CCCCCC1)N1CCN(Cc2ccc(F)cc2Br)CC1 | 6.465%
CN(C)C1(CNC(=O)C2CCCN2Cc2ccc(F)cc2)CCOCC1 (stereo not given) | -14.73%
CCc1nc(C(=O)N2CCN(C)CC2C)nn1-c1ccccc1Cl (stereo not given) | 4.953%
CC[C@@H]1N(Cc2ccc(OC)cc2)CCC[C@]12CCC(=O)N2CCOC.O=C(O)C(F)(F)F | 91.26%

Structure (SMILES) | Percent Effect
CCOc1cccc(CNCc2ccc(NC(=O)NC(C)C)cc2)c1 | 132%
Cc1cnn(CC2CCCCN2CC(=O)N(C)Cc2ccc(C)o2)c1 (stereo not given) | -2.749%
Cc1cc(I)cnc1NC(=O)C(C)(C)C | -4.531%
CCCOC1CCCN(c2nc(CC)nc3c2cnn3C)C1 (stereo not given) | 107.1%
Cl.Cn1ccnc1N1CCN(C(=O)Cc2ccc(F)cc2)CC1 | 9.363%
c1csc(-c2nc(CN3CCCC3Cn3cncn3)co2)c1 (stereo not given) | 2.244%
CCCS(=O)(=O)N1Cc2nccn2CC(Cn2cncn2)C1 (stereo not given) | 104.9%
CCNC(=O)CN(CC)C(=O)c1cc(-c2cccc(Cl)c2)no1 | -7.468%
O=C(NC[C@]1(O)CN(Cc2ccccc2F)C[C@H]1O)c1cscn1 | 81.64%
CCSCCOC(=O)CCCc1ccc2c(c1)CC(=O)N2 | -3.889%
CO[C@@H]1CCN(Cc2cccs2)[C@H]1Cc1ccncc1 | 4.278%
CSc1ncccc1C(=O)NCCC(O)c1ccco1 (stereo not given) | -7.347%
CO[C@H]1CN(C(=O)c2cccnc2)[C@@H]2CCCO[C@H]12.O=C(O)C(F)(F)F | 121%
CC1CN(C)CCN1C(=O)c1cccn1Cc1cccnc1 (stereo not given) | 1.342%
COc1ccc(CNC(Cn2cncn2)c2ccccc2)cc1O (stereo not given) | -2.426%
Cc1nc(C)n(CC2CCCN2Cc2nc3ccccc3nc2C)n1 (stereo not given) | -1.93%
Nc1cc(C(=O)NC2CCCN(CCCc3ccccc3)C2)ccn1 (stereo not given) | 96.33%
CN1CCN(CCCOc2ccccc2CN2C[C@H]3CC[C@H]2C3)CC1 | -24.99%
O=C(NCc1cccnc1)[C@@H]1C[C@@H]2CCN(c3ncc(F)cn3)C[C@@H]2O1.O=C(O)C(F)(F)F.O=C(O)C(F)(F)F | 11.34%
COCC1c2nnn(C)c2CCN1C(=O)Cc1ccccn1 (stereo not given) | 111.4%
Cn1cnc(S(=O)(=O)NCCCN2CCCC2=O)c1Cl | 106%
Cc1ccc(CN2CC[C@H]3OCC[C@@]3(C(=O)N3CCCO3)C2)o1.O=C(O)C(F)(F)F | 102.1%
Cc1ccc(CN2CCN(Cc3ccc4nonc4c3)CC2=O)cc1 | -11.42%
Cc1nc(C)c(C(=O)N2CCCC(n3ccnc3C)C2)s1 (stereo not given) | 110.6%
O=C(O)c1csc(S(=O)(=O)Nc2cccc(OCC(F)(F)F)c2)c1 | 12.1%

Structure (SMILES) | Percent Effect
CN1CCN(C(=O)c2n[nH]c3c2CN(Cc2nccs2)CC3)CC1 | -8.434%
CCOc1ccccc1-c1noc(CN2CC(n3cccn3)C2)n1 | -3.661%
Cc1ccc(C(CNCc2ccncc2)N2CCOCC2)s1 (stereo not given) | -8.996%
COc1ccccc1[C@@H]1CN(Cc2cc(C(C)(C)C)[nH]n2)C[C@H]1C(=O)O | -3.476%
COC(=O)C(c1cc(F)ccc1F)N(C)C(=O)c1ccccn1 (stereo not given) | 114.5%
CCCc1noc(CN2CCCC2c2ccsc2)n1 (stereo not given) | 1.014%
CCc1nnc(CN2CCC3(CC2)Nc2ccccc2NC3=O)o1 | 8.139%
CCS(=O)(=O)N1CCC(c2nnc(C(F)(F)F)o2)CC1 | -1.552%
Cc1nc(C(=O)N2CCC(c3cc(CCO)n(C)n3)C2)co1 (stereo not given) | 113%
O=C(CCn1cncn1)NCC(c1ccco1)N1CCCCC1 (stereo not given) | 106.2%
CO[C@@H]1CN(c2ccccc2)S(=O)(=O)[C@@]12CCN(S(C)(=O)=O)C2 | 80.67%
O=C(O)C(F)(F)F.c1csc(CNCC2COCc3c(-c4ccoc4)nnn3C2)n1 (stereo not given) | 7.766%
CCc1ncc(C(=O)N(CCOC)Cc2nccs2)cn1 | -17.92%
COc1ccc2c(c1)OC1(CCN(Cc3cccc(C)c3)CC1)CC2=O | 101.2%
COc1cc(CNC(=O)CNc2cc(Cl)ccc2OC)ccn1 | -1.117%
Cc1cc(N2CCCC(OC(=O)CCc3cnn(C)c3)C2)nc(C)n1 (stereo not given) | 0.03167%
Cc1cc(C2CCCN2CCCc2nc3ccccc3o2)on1 (stereo not given) | 8.097%
Cc1nc(C)n(CC2CCCN(CC(=O)Nc3c(C)n[nH]c3C)C2)n1 (stereo not given) | -12.55%
Cc1cc(CN2C[C@@H](C)[C@@]3(CCN(C)C3=O)C2)oc1C.O=C(O)C(F)(F)F | 2.821%
O=C(c1ccccn1)N1C[C@@H]2CC[C@H](C1)N(C(=O)c1ccsc1)C2 | -66.93%
CCN(C)Cc1cccc(CNC(=O)CSCc2ccccn2)c1 | 99.73%
Cc1ccccc1-n1ncc(C(=O)N2CCCC2c2cnn(C)c2)c1C (stereo not given) | -2.042%
CN1C[C@@H](C(=O)NC2CCCC2)[C@@]2(COc3ccc(F)cc3C2=O)C1 | 83.49%
CCC(NC(=O)c1cc(NC(C)=O)ccc1Cl)c1cc(C)ccn1 (stereo not given) | -8.351%
Cc1nc(C(=O)N(C)C2CC(=O)N(Cc3ccccc3)C2=O)cs1 (stereo not given) | -12.75%

Structure (SMILES) | Percent Effect
O=C1CC(c2ncc(-c3ccc4c(c3)OCCO4)[nH]2)CN1C1CCCC1 (stereo not given) | 12.43%
Cc1ncc(-c2ccnc(N3CCN(C)CC3)n2)c(-c2cccnc2)n1 | -5.726%
CC(C)c1cc(CNC(=O)N2CCC(Cc3cnn(C)c3)C2)on1 (stereo not given) | 2.959%
Cc1noc(C)c1CNc1c(N2CCCC2)cccc1N1CCCC1 | 3.451%
CN(Cc1ccsc1)C(=O)Nc1ccc(S(=O)(=O)N(C)C)cc1 | 5.237%
CS(=O)(=O)NCC1CCN(C(=O)Oc2ccccc2)CC1 | -10.63%
COc1ccc(C(=O)N2C[C@@H](O)[C@H](NCc3ncccc3C)C2)cc1 | 82.18%
CCCN1CCC(NC(=O)Nc2ccc(OC)c(OC)c2)CC1 | 8.494%
Nc1cc(C(=O)N2CCC(Oc3cccc(C(F)(F)F)c3)CC2)ccn1 | 0.5907%
CNC(=O)C1CN(C)CCN(C(=O)CCn2nnc3ccccc32)C1 (stereo not given) | 120.6%
CC1C(=O)NCCN1CCOc1ccc(C#N)cc1 (stereo not given) | 92.79%
Cc1cc(C(F)(F)F)nn1CC(C)C(=O)Nc1ccncc1 (stereo not given) | 0.9571%
CN(C)Cc1nn(C)c2c1CCN(C(=O)CC1CC1)C2.O=C(O)C(F)(F)F | 5.365%
CC(C)n1nc(CN2CCCC2)c2c1CN(CC1CC1)CC2.O=C(O)C(F)(F)F.O=C(O)C(F)(F)F | 114.1%
CC(NC1(CNS(=O)(=O)N(C)C)CCCC1)c1ccccc1 (stereo not given) | -3.44%
O=C(c1ccc(O)nc1)N1CCN(C(=O)c2ccc(F)c(F)c2)CC1 | -0.8885%
COCCOc1ccc(NCc2cccc3cn[nH]c23)cn1 | -20.32%
CC(=O)c1cccc(OCC(=O)NS(=O)(=O)c2ccc(C)s2)c1 | 0.05865%
NC(=O)c1ccc(C(=O)N2CCCC(n3ccnc3)C2)s1 (stereo not given) | 109.7%
Cc1ccc(NS(=O)(=O)CC2=NC(=O)n3cccc3C2=O)cc1 | 7.318%
COc1cccc(S(=O)(=O)N2CCN(C)[C@@H]3CS(=O)(=O)C[C@@H]32)c1 | 0.7716%
CCCC(=O)N1C[C@@H]2CCN(c3cnccn3)C[C@@H]2C1.O=C(O)C(F)(F)F | 107.8%
COc1ccc(CN2CC[C@@H]3CN(S(C)(=O)=O)CCO[C@@H]3C2)cc1.O=C(O)C(F)(F)F | 4.247%
CN(C)Cc1cc(C2CCCCN2S(=O)(=O)Cc2ccccc2)nn1C.Cl (stereo not given) | 133.2%
CCCC(=O)Nc1sc(C(=O)OCC)c(C)c1C#N | 10.62%
